Measurements reported in PubChem BioAssay AID623877 (Johns Hopkins Ion Channel Center, 2012).
About 1,000 (0.29%) of roughly 340,000 compounds were called active.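 The calls were made as follows: active = fluorescence-ratio B-score plate-corrected deviation score at least 3 library SD below zero, with starting fluorescence score within 5 deviations; inactive = the rest.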 Only a selection was taken, and actives are over-represented in it overall.

What follows are molecules tested against Anoctamin-1 (Mus musculus) (UniProt Q8BHY3) (assay: TMEM16A chloride channel activators or potentiators, primary screen, cell-based, HTS (AID 623877;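 as to B-score: channel opened by trigger with iodide after compound preincubation; score built on the fluorescence ratio of max minus min over baseline; more negative score means more quench and so TMEM16A activation or potentiation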)). Conditions: HEK293 TMEM16A/YFP-H148Q/I152L, iodide quench fluorescence, at 10 µM; active compounds read low.
Anoctamin-1 (Mus musculus), sequence (Q8BHY3 whole entry, looked up): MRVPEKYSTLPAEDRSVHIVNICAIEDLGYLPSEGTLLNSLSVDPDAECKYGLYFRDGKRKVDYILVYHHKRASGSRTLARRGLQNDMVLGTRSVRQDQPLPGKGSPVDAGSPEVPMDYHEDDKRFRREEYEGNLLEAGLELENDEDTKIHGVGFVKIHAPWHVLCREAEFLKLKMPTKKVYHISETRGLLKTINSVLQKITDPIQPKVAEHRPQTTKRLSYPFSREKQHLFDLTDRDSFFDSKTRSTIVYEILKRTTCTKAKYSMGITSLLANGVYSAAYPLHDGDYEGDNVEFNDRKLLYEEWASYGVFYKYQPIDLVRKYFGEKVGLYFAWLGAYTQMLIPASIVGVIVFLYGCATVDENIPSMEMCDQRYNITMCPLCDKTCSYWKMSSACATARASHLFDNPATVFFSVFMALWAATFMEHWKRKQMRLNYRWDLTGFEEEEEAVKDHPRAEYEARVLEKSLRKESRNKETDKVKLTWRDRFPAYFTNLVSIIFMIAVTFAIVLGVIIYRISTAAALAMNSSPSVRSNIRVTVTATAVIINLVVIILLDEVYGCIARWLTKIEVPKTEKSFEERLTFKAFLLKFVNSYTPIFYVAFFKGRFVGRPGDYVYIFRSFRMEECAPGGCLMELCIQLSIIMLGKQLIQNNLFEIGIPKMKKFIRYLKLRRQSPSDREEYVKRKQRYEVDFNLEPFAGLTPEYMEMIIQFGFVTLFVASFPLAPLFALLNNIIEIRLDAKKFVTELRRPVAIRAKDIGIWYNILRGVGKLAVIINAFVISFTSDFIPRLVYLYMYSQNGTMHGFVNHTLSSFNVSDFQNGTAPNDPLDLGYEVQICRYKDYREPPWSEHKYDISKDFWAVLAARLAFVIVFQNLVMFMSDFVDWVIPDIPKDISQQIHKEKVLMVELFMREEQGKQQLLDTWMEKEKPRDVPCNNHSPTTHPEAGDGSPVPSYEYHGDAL
In the case of CC(=O)C1(O)CCC2C3CCC4=C(Cl)C(=O)CCC4(C)C3CCC21C (stereo not given), the B-score is reported as -5.25 (active).
In the case of Cc1cc(C)cc(NC(=S)NC2CC3CCCC(C2)N3Cc2cccs2)c1 (stereo not given), the B-score is reported as “inactive”.
With Cc1nn(Cc2ccccc2Cl)c(Cl)c1C(=O)OC(C(=O)NC(N)=O)C(C)C (stereo not given) the B-score was “inactive”.
With O=C(CSC1c2ccccc2-c2ccccc21)N/N=C/c1ccccc1 the B-score was “inactive”.
With C=Cn1ccnc1P(=S)(c1cc(N(CC)CC)ns1)c1nccn1C=C the B-score was “inactive”.
For CC1C(=O)OC2CCN3CC=C(COC(=O)C(C)(O)C1(C)O)C23 (stereo not given), the B-score was “inactive”.
With CCN(CC)P(=O)(Oc1cccc(C)c1)N(CC)CC the B-score was “inactive”.
For COc1ccc(C(=O)C2CN(C)CC2C(=O)c2ccc(OC)cc2)cc1 (stereo not given), the B-score was “inactive”.
Cc1nc2ccccn2c1P(=S)(N1CCCCC1)N1CCCCC1 was tested, and the B-score was -9.49 (active).
In the case of Cc1cc2ccccn2c1C(C[N+](=O)[O-])c1c(F)cccc1Cl (stereo not given), the B-score is reported as “inactive”.
